Laboratory results as given in PubChem BioAssay AID624412 (The Scripps Research Institute Molecular Screening Center, 2012).
Screen size: about 1,400 compounds; about 1,300 (93%) were called active. So high a share suggests a set chosen from earlier hits. Only a sample is shown. Unmarked numbers belong to inactive results. No stated cut-off is given here; in the data, active means inhibition above about 7%; inactive means the rest.

Tested on: methionyl-tRNA synthetase (Trypanosoma brucei brucei)
Experiment: T. brucei MetRS inhibitors, confirmation, biochemical, luminescence (AID 624412)
Settings: T. brucei MetRS enzyme, luminescence (ATP depletion); at 11.9 µM; active compounds read high

SMILES | inhibition
CN(C(=O)CSc1nnc(-c2c[nH]c3ccccc23)o1)C1CCS(=O)(=O)C1 (stereo not drawn) | 21.9% (active)
CC(C)(C)c1ccc(/C=C2\SC(=O)N=C2N)cc1 | 50.9% (active)
O=C(NNc1cc(Cl)cc(Cl)c1)c1c(F)cccc1Cl | 66.4% (active)
CCCCN1C[C@H](c2ccc(Br)cc2)[C@@H](CC(=O)Nc2ccc(Br)cc2)C1=O | 62.2% (active)
O=C(CC(=O)Nc1ccc(Cl)c(Cl)c1)N/N=C/c1ccc(O)cc1 | 17.2% (active)
CC(=N\NC(=O)c1cc(Br)ccc1O)/C(=N/O)C(=O)Nc1ccccc1 | 18.2% (active)
COc1ccc(NC(=O)C(NC(C)=O)C(=O)NCc2ccccc2Cl)cc1 (stereo not drawn) | 17.9% (active)
O=C(Nc1ccc(S(=O)(=O)Nc2ncccn2)cc1)c1cncc(Br)c1 | 2.54%
COc1ccc(CCn2ccc(O)c(Cc3ccc(Cl)cc3Cl)c2=O)cc1OC | 11.8% (active)
O=C(CSc1nc2ccccc2[nH]1)N/N=C/C=C\c1ccccc1[N+](=O)[O-] | 21.7% (active)
O=C(Cc1ccc(S(=O)(=O)N2CCOCC2)s1)Nc1ccc(Br)c(C(F)(F)F)c1 | 33.2% (active)
c1ccc2cc3c(NCCN4CCOCC4)ccnc3cc2c1 | 50.4% (active)
CSc1nsc(NC(=O)Nc2ccccc2)n1 | 39.8% (active)
COc1ccccc1-n1c(SCC(=O)Nc2ccc(Cl)cc2)nc(O)c(Cc2ccccc2)c1=O | 77.2% (active)
c1ccc2cc3[nH]c(CN4CCCCC4)nc3cc2c1 | 18.2% (active)
Oc1[nH]c2ccc(Br)cc2c1N=Nc1nn[nH]n1 | 14.6% (active)
Cc1ccc(O)c(CNc2nc3ccccc3[nH]2)c1 | 85.4% (active)
O=C1CCCN1CCCNc1ncnc2c1[nH]c1ccccc12 | 55.3% (active)
CCCCN(C)Cc1c(C)[nH]c2ccc(Cl)cc2c1=O | 67.1% (active)
O=C(OCc1nc2ccccc2[nH]1)C1CCCCC1 | 27.3% (active)
Clc1ccc(-c2cc(C3CCNCC3)[nH]n2)c(Cl)c1 | 52.6% (active)
Cc1ccc(NC(=O)C(C)c2cccc(C(=O)c3ccccc3)c2)cc1 (stereo not drawn) | 85.5% (active)
O=C(NCc1cccc(CNC(=O)Nc2cccc(O)c2)c1)Nc1cccc(O)c1 | 17.5% (active)

SMILES | inhibition
COc1ccc(-c2[nH]ncc2/C=N/NC(=O)c2cc(Br)ccc2O)c(OC)c1 | 12.1% (active)
O=C(O)c1ccc(NS(=O)(=O)c2ccc3c(c2)C(=O)c2cc(S(=O)(=O)Nc4ccc(C(=O)O)cc4)ccc2-3)cc1 | 13.4% (active)
COC(=O)CN1C(=S)N(c2ccccc2)C(=O)C1CC(=O)Nc1ccc(Cl)cc1 (stereo not drawn) | 27.5% (active)
Cc1c(CN2CCC(CO)(CCOc3ccccc3)CC2)[nH]c2ccc(Cl)cc12 | 19% (active)
Clc1ccccc1SCc1nc2ccccc2[nH]1 | 10.1% (active)
Cc1ccc(CNC(=O)CSc2nnc3c(n2)[nH]c2ccc(F)cc23)cc1 | 78% (active)
O=C(O)CCn1c(O)c(C=C2N=c3ccccc3=N2)sc1=S | 42.3% (active)
Fc1ccc(NC(=S)N2CCc3[nH]c4ccccc4c3C2)cc1 | 35.4% (active)
CCN1CCCC1CNc1ncnc2c1[nH]c1ccc(F)cc12 (stereo not drawn) | 53.7% (active)
Cc1ccc(N2C(=O)CC(NCc3ccc4c(c3)OCO4)C2=O)cc1Cl (stereo not drawn) | 98.5% (active)
O=C(NNC(=O)c1ccc(-n2cncn2)c([N+](=O)[O-])c1)c1ccccc1 | 50.4% (active)
O=C(NCCN1CCOCC1)c1ccccc1N1C(=O)[C@@H]2Cc3c([nH]c4ccccc34)C(c3cccc(Cl)c3)N2C1=O (stereo partly drawn) | 18.1% (active)
O=C(Cn1c(NCCO)nc2ccccc21)c1ccc(Cl)cc1Cl | 5.98% (active)
Cc1ccc(-c2cnc(C(O)c3cc(Cl)cc(Cl)c3)[nH]2)cc1 (stereo not drawn) | 63.9% (active)
CC(=O)c1ccc(NC(=O)c2ccc(-n3cncn3)c([N+](=O)[O-])c2)cc1 | 72% (active)
COC(=O)/C(=C\Nc1ccccc1)NC(=O)c1ccc(Cl)cc1Cl | 78% (active)
Cc1ccc(S(=O)(=O)c2c[nH]c3ccc(Cl)cc3c2=O)cc1 | 85.2% (active)
S=c1[nH]nc(CSCc2ccc(Cl)cc2Cl)n1-c1ccccc1 | 13.2% (active)
O=S(=O)(c1ccc(Br)cc1)N1CCC(c2nc3ccccc3[nH]2)CC1 | 20.5% (active)
OCCNc1nc2ccccc2n1-c1ncnc2sc3c(c12)CCC3 | 29.7% (active)
O=C(Nc1ccccc1)Nc1nnc(COc2ccccc2F)s1 | 30.4% (active)
O=[N+]([O-])c1ccc(N2CCN(c3ccc(O)cc3)CC2)c(Cl)c1 | 10.9% (active)
CCCCCCCC[n+]1cccc(C(=O)N2c3c(nc(N)[nH]c3=O)NC(C)C2C)c1 (stereo not drawn) | 29.2% (active)

SMILES | inhibition
O=C(Cn1c2[n+](c3ccc(C(F)(F)F)cc31)CCCCC2)Nc1c(F)cccc1F | 29.8% (active)
O=S(=O)(NCc1ccc(Cl)cc1Cl)c1cccs1 | 33.5% (active)
CCN(CC)C(=O)C(=O)c1cn(CC(=O)NCc2ccc3c(c2)OCO3)c2ccccc12 | 79.4% (active)
CCCCCn1nnnc1-c1nc2cc3ccccc3cc2[nH]c1=O | 42.4% (active)
O=C(/C(=N\O)n1cncn1)c1ccc(Br)cc1Br | 18.3% (active)
Cn1c(CCCOc2ccc(Cl)cc2Cl)n[nH]c1=S | 12.2% (active)
Cc1ccc(S(=O)(=O)c2c[nH]c3ccc(C)cc3c2=O)cc1 | 45.7% (active)
O=C(Nc1cccc([N+](=O)[O-])c1)N1CCc2ccccc2C1 | 25.6% (active)
NS(=O)(=O)c1ccc(CCNC(=O)Nc2ccc(Cl)cc2)cc1 | 37.4% (active)
CCO[C@@H]1OC(C(=O)NCc2nc3ccccc3[nH]2)=C[C@H](C2CCCCC2)[C@H]1CCCO | 48.9% (active)
CN(C(=O)CSc1nnc(Nc2ccccc2)s1)C1CCS(=O)(=O)C1 (stereo not drawn) | 12.5% (active)
COc1ccc(OCC(O)CNC(=O)Nc2ccc(Cl)cc2)cc1 (stereo not drawn) | 78% (active)
NC1=NC(=O)S/C1=C\c1ccc(O)cc1 | 40.1% (active)
OC(c1cc(Cl)cc(Cl)c1)c1ncc(-c2ccccc2C(F)(F)F)[nH]1 (stereo not drawn) | 91.3% (active)
O=C(CSCC(=O)Nc1cccc([N+](=O)[O-])c1)Nc1ccccc1 | 17% (active)
Cc1ccccc1OCC(=O)NNC(=O)c1ccc(-n2cncn2)c([N+](=O)[O-])c1 | 24.7% (active)
c1ccc(CN=C2Nc3ccccc3CS2)nc1 | 22% (active)
Cc1ccc(S(=O)(=O)N(C)C)cc1NC(=O)c1ccc(-n2cncn2)c([N+](=O)[O-])c1 | 69.4% (active)
O=C(NCC(O)c1nc2ccccc2[nH]1)c1ccc(Br)cc1 (stereo not drawn) | 31.1% (active)
Cc1cc(C)cc(NC(=O)N(C)Cc2ccccc2)c1 | 3.08%
O=C(Nc1ccc(Cl)cc1)N1CCc2[nH]c3ccccc3c2C1 | 20.4% (active)
CC(C)OCCCNc1ncnc2c1[nH]c1ccc(F)cc12 | 95.6% (active)
